Data as given in PubChem BioAssay AID1863 (Southern Research Specialized Biocontainment Screening …, 2009).
The whole screen tested about 300,000 compounds, of which about 480 (0.16%) were called active.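 The calls were made as follows: active = inhibition over 29.93%, a cutoff 3 SD above the screen mean, later confirmed by dose response; inconclusive = inhibition over 29.93% but no dose response follow-up; inactive = inhibition at most 29.93% or unconfirmed.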 A selection follows. Results with a measured potency or affinity are listed apart.

Experiment: inhibitors of PhoP regulon expression, primary screen, Salmonella Typhimurium, GFP reporter (AID 1863);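 also: 0% = low Mg2+ inducing control and 100% = high Mg2+ repressing control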
Settings: S. Typhimurium PhoP-regulated promoter GFP reporter, 4 h; at 50 µM; stronger effect = higher value

inhibition, inactive:
Cc1nc2c3ccccc3nc(SCC(=O)N3CC(C)CC(C)C3)n2n1 (centres undefined) 4.78%
Cc1ccc2oc(=O)c3cnn(CC(=O)N4CCCc5ccccc54)c3c2c1 -8.23%
Cc1cccc(NC(=O)CNC(=O)N2CC(=O)Nc3ccccc32)c1C -2.45%
Cc1cccc(C(=O)Nc2nnc(SCC(=O)NC3CC3)s2)c1 -3.7%
CS(=O)(=O)N1CCc2ccc(NC(=O)C3CCCO3)cc2C1 (centres undefined) 4.89%
Cc1ccc(S(=O)(=O)/N=C(/c2ccc(F)cc2)N2CCOCC2)cc1 -3.33%
CCOC(=O)C1CCN(c2ncnc3nc[nH]c23)CC1 0.02%
Cc1ccc(OCCC(=O)OCC(=O)Nc2ccccc2)cc1 1.27%
O=C(N/N=C/c1cc(Cl)ccc1O)c1ccc(Br)cc1 4.94%
O=C(N/N=C/c1coc2ccc(Cl)cc2c1=O)c1ccc(O)cc1 10.4%
O=C(N/N=C/c1cc([N+](=O)[O-])ccc1O)C1C2CCCCC21 (centres undefined) -0.31%
O=C(N/N=C/c1cccnc1)c1cccc(Cl)c1 -1.41%
O=C(N/N=C/c1cc([N+](=O)[O-])ccc1O)C1CCCCC1 1.18%
O=C(N/N=C/c1coc2ccc(Cl)cc2c1=O)c1ccncc1 7.37%
CCOc1ccc(CN2CCC(n3nccc3NC(=O)c3ccccc3OC)CC2)cc1 -0.04%
CCCNC(=O)c1ccccc1NS(=O)(=O)c1ccc(OC)c(OC)c1 4.85%
CCc1cc(C(=O)N(CCCOC)c2c(N)n(Cc3ccccc3)c(=O)[nH]c2=O)sc1C -2.51%
CCOC(=O)C(C(=O)OCC)C(C(=O)OCC)N1CCOCC1 (centres undefined) 3.26%
CC1(C)NC(=O)N(CC(O)CN2C(=O)CCC2=O)C1=O (centres undefined) -6.24%
Cn1c2ccccc2c(=O)c2ccc(C#Cc3ccccn3)cc21 0.47%
COc1ccccc1N1CCN(C(c2ccccc2)c2nnnn2CCc2ccccc2)CC1 (centres undefined) 1.99%
Cc1cc(C)n(CCCNC(=O)Cn2nnnc2CN2C[C@@H](C)O[C@@H](C)C2)n1 0.46%
COc1ccccc1NS(=O)(=O)c1ccc(Cl)c(NC(=O)c2sc3cc(Cl)ccc3c2Cl)c1 5.27%
Cc1cc(SCC(=O)N/N=C/c2ccc(O)c(O)c2)c(C)cc1Br -9.61%
Cc1cc(SCC(=O)N/N=C/c2ccc(O)cc2O)c(C)cc1Br -6.96%
CCCCC(c1nnnn1C1CCCC1)N1CCN(C(=O)c2ccco2)CC1 (centres undefined) -4.03%
Cc1cc(C(=O)N/N=C/c2cc(Cl)cc([N+](=O)[O-])c2O)c2ccccc2n1 28.8%
Cc1cc(C(=O)N/N=C/c2cc([N+](=O)[O-])ccc2O)c2ccccc2n1 18.3%
O=C(Nc1ccccc1N1CCN(C(=O)c2ccc(Cl)cc2)CC1)c1cccc(F)c1 2.12%
Cc1ccc(S(=O)(=O)N2CCC(C(=O)NCCN3CCOCC3)CC2)cc1C -3.49%
O=C(c1ccc(Cl)cc1)c1ccc(Oc2cc(NN3CCCCC3)c([N+](=O)[O-])cc2[N+](=O)[O-])cc1 6.36%
CCOc1ccc(C2CC(=O)NC2=O)cc1 (centres undefined) 3.62%
O=C(NCc1nc(-c2ccc(Cl)cc2)no1)c1ccco1 -1.48%
CN1CCN(C(=O)CCN2C(=O)/C(=C\c3ccc(Cl)cc3)SC2=S)CC1 -5.92%
O=C(O)c1ccc(N2C(=O)CC(N3C(=O)/C(=C/c4ccc(Cl)cc4)SC3=S)C2=O)cc1 (centres undefined) 16%
Cc1cccc(C)c1NC(=O)CCCCCC1NC(=O)NC1C (centres undefined) 2.4%
Cc1nn(-c2ccccc2)c(N)c1Sc1ccc([N+](=O)[O-])cc1 0.62%
C=CCn1c(=NC(=O)CN2C(=O)CCC2=O)sc2cc(S(N)(=O)=O)ccc21 17%
CC1CCN(Cc2ccc(-c3nnn(CC(=O)Nc4ccccc4Cl)n3)cc2)CC1 -3.86%
COc1ccccc1N1CCN(C(=O)C(C)CS(=O)(=O)c2ccc3c(c2)NC(=O)CS3)CC1 (centres undefined) -8.13%
O=[N+]([O-])c1cc(-c2ccn[nH]2)ccc1Cl -3.78%
O=[N+]([O-])c1cccc(-c2ccn[nH]2)c1 -3.87%
Cc1cc(C(C)(C)C)ccc1OCCOCCN1CCCC1 3.82%
Cc1cc(C(C)(C)C)ccc1OCCN(C)C -7.47%
C[N+](C)(CCOc1ccccc1)Cc1ccccc1 (tested in a mixture with another compound) -8.86%
CC(C)(C)c1ccc(OCCNCc2ccccc2)cc1 -2.16%
Cc1ccccc1CSc1nnc(-c2ccncc2)n1C 1.82%
COc1ccccc1C(=O)NCCC(=O)NC(C)c1ccc(-n2ccnc2)cc1 (centres undefined) 9.9%
C#CC[N+](C)(C)CCCCCCCCCC 8.05%
CCCCCC[N+](C)(C)CCSSCC[N+](C)(C)CCCCCC -6.44%
C[N+](C)(C)CCCCCC[N+](C)(C)C -9.93%
C[N+](C)(C)CCCCCCCCCC[N+](C)(C)C -6.25%
CC1CCc2cc(F)cc3c(O)c(C(=O)NCCN(C)C)c(=O)n1c23 (centres undefined) 2.46%
CN1CCN(c2c(F)cc3c(=O)c(C(=O)O)cn4c3c2SCC4)CC1 -8.39%
CCN(CC)CCCNC(=O)c1c(O)c2cc(F)cc3c2n(c1=O)C(C)CC3 (centres undefined) 8.52%
O=C(c1cncc(Br)c1)N1CCN(S(=O)(=O)c2ccccc2C(F)(F)F)CC1 -1.26%
Cc1ccc(C(=O)N/C(=C\c2cccnc2)C(=O)N2CCCC2)cc1 -6.95%
Cc1ccc(C2=Nc3ccccc3NC(C)(c3ccc(C)o3)C2)o1 (centres undefined) -5.88%
Cc1nnsc1S(=O)c1ccc(Cl)c(Cl)c1 (centres undefined) 3.99%
